Molecules are shown by their SMILES. Results filed as inconclusive are left out. Unmarked numbers belong to inactive results. Active and inactive are the calls of the source. Unless noted, the call rests on the fitted dose curve; in most records, active means well fitted cell-killing curve with a large enough effect in the repeat runs (not every such curve was filed as active); inconclusive means weak or mixed curves, or effect the other way; inactive means no such curve, though single readings can be large or run the other way.
On the % scale 0 is the no-effect control and ±100 the full control effect; potency means the concentration at half of the fitted maximal effect.

Chain of Vitamin D3 receptor (Homo sapiens) (P11473 whole entry, looked up): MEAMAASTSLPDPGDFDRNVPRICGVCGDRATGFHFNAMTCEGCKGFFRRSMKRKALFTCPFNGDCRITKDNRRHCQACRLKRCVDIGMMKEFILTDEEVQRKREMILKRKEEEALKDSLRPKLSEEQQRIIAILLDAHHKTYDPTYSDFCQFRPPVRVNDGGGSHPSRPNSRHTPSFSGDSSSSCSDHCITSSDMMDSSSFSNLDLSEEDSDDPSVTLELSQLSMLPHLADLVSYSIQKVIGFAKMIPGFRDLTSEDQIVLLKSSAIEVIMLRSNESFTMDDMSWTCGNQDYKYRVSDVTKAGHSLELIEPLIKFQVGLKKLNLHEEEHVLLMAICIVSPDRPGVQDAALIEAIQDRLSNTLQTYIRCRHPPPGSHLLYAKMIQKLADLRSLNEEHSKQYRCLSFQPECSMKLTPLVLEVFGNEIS

Test system in one experiment: not listed separately
The experiment is described as follows: qHTS assay to identify small molecule antagonists of the farnesoid-X-receptor (FXR) signaling pathway - cell viability counter screen (AID 743221). Further: nearly all actives have a fitted effect of over 50% in size. To be noted: FXR-bla HEK293T viability, CellTiter-Glo luminescence, 16 h; series mostly up to 62.6 µM; activity change, negative = cytotoxicity: at the top concentration. Put shortly: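 Cytotoxicity is taken from ATP luminescence (CellTiter-Glo, 30 min, room temperature) in FXR-bla HEK 293T cells previously incubated 16 h at 37 C with compound and chenodeoxycholic acid at 50 uM final.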
For `CNCC[C@H](Oc1cccc2ccccc12)c1cccs1`, the Potency is 11.9 µM (active).
For the compound `CCO[Si](CCCSSSSCCC[Si](OCC)(OCC)OCC)(OCC)OCC`, the “activity change, negative = cytotoxicity” value is -3.17%.
Regarding `C=CC(=C)CCC=C(C)C`, the “activity change, negative = cytotoxicity” value was -18.4%.
Regarding `COc1ccc2sc(C(=O)Nc3nnn[nH]3)c(OC(C)C)c2c1`, the “activity change, negative = cytotoxicity” value was -16.7%.
On to `CC1CCCNC1` (stereo not drawn), for which the “activity change, negative = cytotoxicity” value was 8.86%.
Consider `O=C(O)CCn1c2c(c3ccccc31)C[C@H](NS(=O)(=O)c1ccc(F)cc1)CC2`, for which the “activity change, negative = cytotoxicity” value is 0.982%.
As to `C[n+]1c2cc(N)ccc2cc2ccc(N)cc21` (tested in a mixture with another compound), the “activity change, negative = cytotoxicity” value was -9.34%.
In the case of `O=C1NCCN1CCN1CCC(c2cn(-c3ccc(F)cc3)c3ccc(Cl)cc23)CC1`, the Potency is 33.5 µM (active).
With `Cc1c(C)n(Cc2ccccc2)c2ccc(C(=O)OCCN(C)C)cc12`, the “activity change, negative = cytotoxicity” value is -15.1%.
Consider `CC(C)OC(=O)c1cc(C(=O)OC(C)C)cc([N+](=O)[O-])c1`, for which the “activity change, negative = cytotoxicity” value is 8.57% [at 81.1 µM].
As for `CCC(=O)OCCc1ccccc1`, the “activity change, negative = cytotoxicity” value was 6.73%.
Take `Clc1ccccc1CN1CCc2sccc2C1`: the “activity change, negative = cytotoxicity” value is -1.15%.
Take `C[C@@]12C(=O)OC(=O)[C@]1(C)C1CCC2O1`: the Potency is 13.3 µM (active).
Take `Cc1ccc(N)cc1O`: the “activity change, negative = cytotoxicity” value is -7.54%.
`Cc1ccc(-n2[nH]c(C)c(N=Nc3cccc(-c4cccc(C(=O)O)c4)c3O)c2=O)cc1C`: the “activity change, negative = cytotoxicity” value is 0.842%.
For the compound `c1ccc(Sc2ccccc2)cc1`, the “activity change, negative = cytotoxicity” value was -0.862%.
On to `CC(C)(c1cc(Br)c(O)c(Br)c1)c1cc(Br)c(O)c(Br)c1`, for which the Potency entry is “inactive”.
With `CN(C)c1ccc(N=NS(=O)(=O)O)cc1`, the “activity change, negative = cytotoxicity” value was -17% [at 81.1 µM].
Regarding `CCCCCCCOC(=O)c1ccc(O)cc1`, the Potency result was “inactive”.
For the compound `CC(C)(C)C1=CC(=O)C=C(C(C)(C)C)C1=O`, the “activity change, negative = cytotoxicity” value was -15.1%.

In another experiment the target is Vitamin D3 receptor (Homo sapiens) (UniProt P11473). The experiment is described as follows: qHTS assay to identify small molecule agonists of the vitamin D receptor (VDR) signaling pathway (AID 743222; calls by dose curve). Conditions: HEK293T VDR-UAS-bla, beta-lactamase FRET ratio, 16 h; series mostly up to 63.5 µM; activation: at the top concentration. Put shortly:
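VDR-bla cells were seeded, left 4 h, treated with compounds in DMSO for 16 h, incubated 2 h at RT with B/G FRET substrate, and read for fluorescence.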
Turning to `CCN(CC)CCSC(=O)C(c1ccccc1)c1ccccc1`, the “activation” value is 2.73%.
Same read-out and setting: under `CCO[Si](CCCSSSSCCC[Si](OCC)(OCC)OCC)(OCC)OCC` stands -22.4%; under `C=CC(=C)CCC=C(C)C`, 0.843%; under `Clc1ccc(C(Cn2ccnc2)OCc2c(Cl)cccc2Cl)c(Cl)c1` (stereo not drawn), -7.27%.
The same measure, in the same setting: the same measure for `CCN1CCN(c2cc(-c3ccc(F)cc3)c3c(n2)CCCCCC3)CC1`: -1.01% [at 29.5 µM]; for `Cc1c(C)n(Cc2ccccc2)c2ccc(C(=O)OCCN(C)C)cc12`: -0.337%; for `CCC(=O)OCCc1ccccc1`: -3.65%.
On to `CCOC(=O)C1=C(C)NC(C)=C(C(=O)OCC)C1c1ccccc1/C=C/C(=O)OC(C)(C)C`, for which the Potency was 29.8 µM (active).
As to `COc1ccccc1OCCNCC(O)COc1cccc2[nH]c3ccccc3c12` (stereo not drawn), the “activation” value was 0.195%.
As to `c1ccc(Sc2ccccc2)cc1`, the “activation” value was 0.618%.
Regarding `CCCCCCCOC(=O)c1ccc(O)cc1`, the Potency entry is “inactive”.
Take `NC(=O)c1nc(-c2cccc(-c3cc(F)ccc3OCC(F)(F)C(F)(F)F)c2)n[nH]1`: the “activation” value is 0.774%.
`CC(C)(C)C1=CC(=O)C=C(C(C)(C)C)C1=O`: the “activation” value is -21.1%.

For another experiment the target is unchanged. The experiment is described as follows: qHTS assay to identify small molecule antagonists of the vitamin D receptor (VDR) signaling pathway (AID 743223; active means well fitted inhibition curve with a large enough effect in the signal ratio in the repeat runs, not every such curve was filed as active; the % refers to the signal ratio). Conditions: VDR-UAS-bla HEK293T, beta-lactamase FRET ratio, 16 h; series mostly up to 61 µM; activity change, negative = inhibition: at the top concentration. The method in brief: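 Quantitative HTS in VDR-bla reporter cells stimulated with 1alpha,25-dihydroxyvitamin D3, 3 nM final. Compound exposure 16 h, 37C, 5% CO2. Read-out: beta-lactamase FRET substrate fluorescence, 2 h RT.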
(In general: In qHTS, concentration-response curves come from the screen itself.)
For the compound `CCN(CC)CCSC(=O)C(c1ccccc1)c1ccccc1`, the “activity change, negative = inhibition” value was -14.6%.
The same measure, in the same setting: the same measure for `CCCCOC(=O)C(C)CC` (stereo not drawn): 0.0921%; for `CCN1CCN(c2cc(-c3ccc(F)cc3)c3c(n2)CCCCCC3)CC1`: 0.357% [at 28.5 µM]; for `C=CCCCCCCC=C`: -3.48%.
For `Cc1c(C)n(Cc2ccccc2)c2ccc(C(=O)OCCN(C)C)cc12`, the “activity change, negative = inhibition” value is -9.61%.
Regarding `CNC(=S)NN`, the Potency is 17.4 µM (active).
`c1ccc(Sc2ccccc2)cc1`: the “activity change, negative = inhibition” value is 19.7%.
Regarding `COc1cc(C(=O)NS(=O)(=O)c2ccccc2C)ccc1Cc1cn(C)c2ccc(NC(=O)OC3CCCC3)cc12`, the “activity change, negative = inhibition” value was -4.63%.
On to `CC(C)(C)C1=CC(=O)C=C(C(C)(C)C)C1=O`, for which the “activity change, negative = inhibition” value was -28.9%.
As for `COC(=O)NCCC[Si](OC)(OC)OC`, the “activity change, negative = inhibition” value was 27.6%.

For the origin of these results see PubChem BioAssay (Tox21).
